Results reported in the antibiotic and cytotoxicity screens of Wong et al. (2023).
The whole screen tested about 39,000 compounds, of which about 500 (1.3%) were called active. This is one part of a sample in which actives are shown more often than they occur.

test system: S. aureus RN4220; assay: growth inhibition call (relative growth <= 0.2); details: 50 µM

Structure (SMILES) | growth inhibition call
COCCOC(=O)N1C(=O)[C@@]2(c3cc(C#Cc4ccc(OC)cc4)ccc31)[C@H](c1ccc(O)cc1)N1[C@H](c3ccccc3)[C@H](c3ccccc3)OC(=O)[C@H]1[C@@H]2C(N)=O | inactive
Cn1cnc(CCNC(=O)C[C@@H]2CC[C@H]3[C@@H](COC[C@H](O)CN3C(=O)Nc3ccc(Cl)cc3)O2)c1 | inactive
C[C@@H]1CN([C@@H](C)CO)C(=O)c2cc(NC(=O)Nc3ccc(C(F)(F)F)cc3)ccc2O[C@H]1CN(C)Cc1ccc(-c2ccccc2)cc1 | inactive
Cc1ccc(C(=O)Oc2ccc(/C=N/c3cccs3)cc2)cc1 | inactive
Cl.Nc1ccn(C2OC(CO)C(O)C2(F)F)c(=O)n1 (configuration not stated) | active
COC(=O)N/N=C/c1c[n+]([O-])c2ccccc2[n+]1[O-] | inactive
COc1ccc(NC(=O)N(C)C[C@@H]2Oc3ccc(NC(=O)C4CC4)cc3CC(=O)N([C@@H](C)CO)C[C@@H]2C)cc1 | inactive
O=C1O[C@H](c2ccccc2)[C@H](c2ccccc2)N2[C@H]1[C@@H](C(=O)N1CCN(c3ncccn3)CC1)[C@]1(C(=O)Nc3ccc(C#CC4=CCCCC4)cc31)[C@H]2c1ccc(O)cc1 | inactive
CC(=O)[C@]1(O)Cc2c(O)c3c(c(O)c2[C@@H](O[C@@H]2C[C@@H](N)[C@H](O)[C@@H](C)O2)C1)C(=O)c1c(O)cccc1C3=O | active
Cc1ccc(S(=O)(=O)Nc2ccc3c(c2)C(=O)N([C@@H](C)CO)C[C@@H](C)[C@@H](CN(C)C(=O)Nc2ccc(F)cc2)OCCCC[C@H](C)O3)cc1 | inactive
Nc1cc(=O)[nH]c(=O)n1-c1ccc(Cl)cc1 | inactive
CCC(CC)c1nc(Nc2ccccc2)c2ccccc2n1 | active
COc1cccc(NC(=O)N[C@@H]2C=C[C@H](CC(=O)N3CCOCC3)O[C@H]2CO)c1 | inactive
C[C@@H]1CCCCO[C@H](CN(C)Cc2ccc(Cl)c(Cl)c2)[C@H](C)CN([C@@H](C)CO)C(=O)c2cc(NC(=O)Nc3ccc4c(c3)OCO4)ccc2O1 | inactive
C[C@H](CO)N1C[C@H](C)[C@@H](CN(C)C(=O)C2CCOCC2)Oc2ncc(C#Cc3ccccc3F)cc2C1=O | inactive
Cc1ccc(S(=O)(=O)N(C)C[C@@H]2Oc3c(NC(=O)c4cnccn4)cccc3C(=O)N([C@@H](C)CO)C[C@H]2C)cc1 | inactive
CCN(CCCc1ccccc1)CCCc1ccccc1.O=C(O)CC(O)(CC(=O)O)C(=O)O | inactive
C[C@@H]1CN([C@@H](C)CO)C(=O)c2cccc(NS(C)(=O)=O)c2O[C@H]1CN(C)C(=O)Nc1ccc(F)cc1 | inactive
CC(C)NC(=O)N(C)C[C@H]1OCCCC[C@@H](C)Oc2ccc(NC(=O)C3CCCCC3)cc2C(=O)N([C@H](C)CO)C[C@H]1C | inactive
Cc1cn([C@@H]2C[C@@H](O)[C@H](CO)O2)c(=O)[nH]c1=O | inactive
C[C@@H]1CN([C@@H](C)CO)C(=O)c2cc(NS(=O)(=O)c3cn(C)cn3)ccc2O[C@@H]1CN(C)S(=O)(=O)c1cccs1 | inactive
C[C@@H]1CN([C@@H](C)CO)C(=O)c2cc(NS(C)(=O)=O)ccc2O[C@H]1CN(C)C(=O)Nc1ccccc1 | inactive
NC(=O)c1cc[n+](CC2=C(C(=O)[O-])N3C(=O)C(NC(=O)C(c4ccccc4)S(=O)(=O)[O-])C3SC2)cc1.[Na+] (configuration not stated) | inactive
COc1ccc2ccccc2c1-c1c(OC)ccc2ccccc12 | inactive

Structure (SMILES) | growth inhibition call
O=C(C[C@@H]1CC[C@H]2[C@@H](COC[C@@H](O)CN2C(=O)Nc2ccc(Cl)c(Cl)c2)O1)NCc1ccncc1 | active
Cn1cnc(CCNC(=O)C[C@@H]2CC[C@@H]3[C@H](COC[C@@H](O)CN3C(=O)Nc3ccc(C(F)(F)F)cc3)O2)c1 | inactive
Oc1cc(C2CCCCC2)cc(C2CCCCC2)c1 | active
C[C@@H]1CN([C@H](C)CO)C(=O)c2cc(NC(=O)Nc3ccc(C(F)(F)F)cc3)ccc2O[C@@H]1CN(C)CC1CCCCC1 | inactive
COc1ccc2c3c(n(c2c1)C)[C@@H](CO)N(C[C@]13CCN(CC1)C(=O)c1ccccc1F)C(=O)Nc1ccccc1F | inactive
CC(C)(Sc1ccc(CCN(CCCCC2CCCCC2)C(=O)NC2CCCCC2)cc1)C(=O)O | active
C[C@@H]1CN([C@H](C)CO)C(=O)Cc2cc(NC(=O)Cc3cn(C)c4ccccc34)ccc2O[C@H]1CN(C)C | inactive
Cc1ccc(S(=O)(=O)Nc2cccc3c2O[C@@H](CN(C)S(=O)(=O)c2cn(C)cn2)[C@H](C)CN([C@H](C)CO)C3=O)cc1 | inactive
CC(=O)[C@]1(N)Cc2c(O)c3c(c(O)c2[C@@H](O[C@H]2C[C@H](O)[C@H](O)CO2)C1)C(=O)c1ccccc1C3=O | inactive
Cc1noc(C)c1S(=O)(=O)Nc1ccc2c(c1)C(=O)N([C@@H](C)CO)C[C@@H](C)[C@@H](CN(C)S(C)(=O)=O)OCCCC[C@@H](C)O2 | inactive
Nc1ncnc2c1ncn2[C@@H]1O[C@H](CO)[C@@H](O)[C@@H]1O | inactive
COc1cc(Cc2cnc(N)nc2N)cc(OC)c1OC | active
C[C@@H]1CN([C@@H](C)CO)C(=O)c2cccc(NC(=O)C3CCOCC3)c2O[C@H]1CN(C)Cc1ccc(C(=O)O)cc1 | inactive
COc1ccccc1CNC(=O)C[C@H]1CC[C@H]2[C@@H](COC[C@@H](O)CN2C(=O)Nc2ccc(Cl)cc2)O1 | inactive
COC(=O)c1nc[nH]c1C(=O)OC | inactive
Cc1noc(C)c1NC(=O)N(C)C[C@H]1OCCCC[C@@H](C)Oc2ccc(NS(=O)(=O)c3ccc(Cl)cc3)cc2C(=O)N([C@@H](C)CO)C[C@@H]1C | inactive
O=C(C[C@@H]1CC[C@H]2[C@@H](COC[C@@H](O)CN2C(=O)Nc2cccc(Cl)c2)O1)NCCCN1CCOCC1 | active
Cc1cc(C(=O)Nc2cccc3c2O[C@H](CN(C)C(=O)NC(C)C)[C@@H](C)CN([C@H](C)CO)C3=O)n(C)n1 | inactive
Cc1c2oc3c(C)ccc(C(=O)N[C@@H]4C(=O)N[C@H](C(C)C)C(=O)N5CCC[C@H]5C(=O)N(C)CC(=O)N(C)[C@@H](C(C)C)C(=O)O[C@@H]4C)c3nc-2c(C(=O)N[C@@H]2C(=O)N[C@H](C(C)C)C(=O)N3CCC[C@H]3C(=O)N(C)CC(=O)N(C)[C@@H](C(C)C)C(=O)O[C@@H]2C)c(N)c1=O | inactive
CC1CCc2c(N3CCC(O)CC3)c(F)cc3c(=O)c(C(=O)O)cn1c23 (configuration not stated) | inactive
O=C(N[C@H](c1ccc(Cl)cc1)c1cnccn1)C1CCN(Cc2ccc(Oc3ccccc3)cc2)CC1 | active
COc1ccc(NC(=O)N(C)C[C@H]2OCCCC[C@H](C)Oc3ccc(NS(=O)(=O)c4ccc(C)cc4)cc3C(=O)N([C@@H](C)CO)C[C@@H]2C)cc1 | inactive
CN1C(=O)c2cc(NS(C)(=O)=O)ccc2OC[C@H]2O[C@H](CC(=O)N3CCOCC3)CC[C@H]21 | inactive
